DT40 TDP1 CPT: DT40-hTDP1 cell growth loss with CPT; 420,000 compounds, 12% hits; AID 686979; chicken DT40 Tdp1-/-;hTDP1 cells + 20 nM CPT, ATP luminescence, 48 h; Potency, µM (series often up to 46.2 µM), without a hit: at the top dose activity change, negative = growth inhibition, usual class: inhibitors; note: % is set by controls: 0 for no effect and ±100 for the full control effect; nearly all actives have a fitted effect of over 55% in size
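Chicken DT40 Tdp1-/- cells complemented with human TDP1, 400 cells/well, exposed to compounds plus 20 nM camptothecin for at least 48 h at 37 C; viability read as ATP content by CellTiter-Glo luminescence.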
HepG2 viability: HepG2 cytotoxicity, counter-screen for TGF-b inhibitors. 410,000 compounds, 0.76% hits. AID 588856. Potency, µM (titrated, usually from 46.1 µM), inactives show top-dose activity change, negative = cytotoxicity, hits mostly cytotoxic. HepG2 CAGA-GFP viability, ATP luminescence, 18 h
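CellTiter-Glo luminescence gave cytotoxicity after 18 hours at 37 degrees C. The cells were HepG2 CAGA-GFP in 1% FBS DMEM, stimulated with 500 pg/mL TGF-beta after compound addition. %Activity was normalised to no-cell wells (complete cell-killing) and DMSO (no toxicity), and curves were fitted and classified.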
TGFb SMAD3 inh: inhibitors of TGF-b signaling. AID 588855. 410,000 compounds, 1.2% hits. Potency, µM (highest dose often 46.1 µM), inactives show at the top dose activity, negative = inhibition, hits mostly inhibitors. HepG2 CAGA-GFP TGF-b/SMAD3 reporter, GFP fluorescence, 18 h; TGF-beta stimulated, 500 pg/mL final; note: % is set by controls: 0 for no effect and ±100 for the full control effect; nearly all actives have a fitted effect of over 65% in size
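Cell-based qHTS in HEPG2 carrying a CAGA-GFP Smad reporter; compounds added before 500 pg/mL final TGF-beta, 18 h incubation at 37 degrees C, GFP fluorescence quantified per cell by imaging cytometry.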
ATXN2 expr inh: reduces ATXN2 reporter expression in HEK-293 cells; HEK-293 ATXN2-luciferase reporter, luminescence, 24 h; Potency, µM (doses to about 57 µM), for the others: at the top dose activity change, negative = inhibition, hits mostly inhibitors; 360,000 compounds, 0.72% hits; note: % is set by controls: 0 for no effect and ±100 for the full control effect; nearly all actives have a fitted effect of over 55% in size
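qHTS (up to 57 uM final) was run with 24 h compound exposure of reporter cells at 37 °C. Each well was multiplexed: SteadyGlo luminescence measured ATXN2-luciferase expression after a fluorogenic Gly-Phe-AFC viability readout (25 uM final).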
ATXN viability: viability counter-screen for ATXN expression inhibitors | S2 cells (HEK-293 line with an ATXN2-luciferase reporter) viability, CellTiter-Fluor protease fluorescence, 24 h | Potency, µM (highest dose often 56.7 µM), most hits filed as cytotoxic | 400,000 compounds, 0.49% hits | AID 651635; note: nearly all actives have a fitted effect of over 40% in size
TDP1 cell noCPT: qHTS for Inhibitors of human tyrosyl-DNA phosphodiesterase 1 (TDP1): qHTS in cells in absence of CPT. 420,000 compounds, 15% hits. Potency, µM (top dose mostly 46.2 µM), without a hit: at the highest dose activity change, negative = growth inhibition, actives largely listed as inhibitors. DT40 Tdp1-/- hTDP1 cells, no CPT, ATP luminescence, 48 h. AID 686978, 2013; note: % is set by controls: 0 for no effect and ±100 for the full control effect; nearly all actives have a fitted effect of over 55% in size
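Stably hTDP1-transfected Tdp1-null chicken DT40 cells were treated with library compounds minus camptothecin and grown for at least 48 hr at 37 °C, after which cellular ATP was quantified by luminescence.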
* = called active by the depositor; i = inactive; ? = inconclusive; · = no result shown; [ ] = another dose, or the depositor's remark. Only some compounds are listed: those with a hit (about 17% of all), similar ones and a draw of the others. Calls come from the whole dose curve; as a rule, active = well fitted curve in the direction sought with a large enough effect; inconclusive = small, poorly fitted or top-dose-only effect, or another doubt; inactive = no such curve, though single readings can be large; an effect the other way counts as inactive or inconclusive. Potency is the fitted concentration of half-maximal effect.

SMILES | DT40 TDP1 CPT | HepG2 viability | TGFb SMAD3 inh | ATXN2 expr inh | ATXN viability | TDP1 cell noCPT
COC(=O)C1=CN(c2ccc(OC)cc2OC)C(N)=C(C#N)C1c1cccc([N+](=O)[O-])c1 (stereo not given) | 0.37µM* | · | · | · | · | 0.33µM*
Clc1ccc(CN2C3=NCCN3c3ccccc32)cc1Cl | ? | -58% | 0% | ? | i | 16µM*
COc1ccc(NC(=O)c2ccc3c(c2)CCN3S(=O)(=O)c2ccccc2)c(OC)c1 | ? | -63% | -4% | · | i | ?
Cc1sc2ccccc2[n+]1CC(=O)c1ccccc1 | ? | 0% | 2% | · | ? | 18µM*
Cc1ccc(Cn2nnnc2CN2CCC(c3nc4ccc(Cl)cc4[nH]3)CC2)cc1 | 2.6µM* | 1% | -24% | ? | i | 2.3µM*
CCC(=O)Nc1c(C)nn(-c2ccc(C)c(C)c2)c1C | -5% | -50% | -11% | 15% | i | -4%
Cc1ccc(N2CCN(C(=O)c3c(C)oc4ncnc(N5CCOCC5)c34)CC2)c(C)c1 | ? | 3% | -8% | · | · | -27%
O=C(NCC(c1cccs1)S(=O)(=O)c1cccs1)c1ccc(C(F)(F)F)cc1 (stereo not given) | ? | -29% | ? | -20% | ? | ?
N#Cc1c(-n2cccc2/C=N/O)sc2c1CCCC2 | ? | -1% | ? | -17% | i | ?
CCCc1nc2ccc(Cl)cn2c1Cc1ccsc1 | 21µM* | -14% | -11% | -6% | ? | 13µM*
COc1cc(=O)n2c(c1C(=O)NC(C)c1ccco1)CCN(Cc1ccnc3ccccc13)CC2 (stereo not given) | ? | · | · | · | i | -11%
CCOc1ccccc1CNC(=O)CCCn1ccc2cc(S(=O)(=O)N3CCCC3)ccc21 | 23µM* | -28% | ? | -28% | ? | 21µM*
Cc1ccnc(NC(=O)C(Cc2ccccc2)NC(=O)c2ccccc2)c1 (stereo not given) | ? | 7% | 1% | · | i | 16µM*
CCN(CC)C(=O)[C@H]1CC(CC(=O)NCCN2CCOCC2)C(=O)N2CCc3c([nH]c4ccc(OC)cc34)[C@]12C (stereo not given in full) | 9% | -2% | -3% | 8% | i | -11%
COc1ccc([N+](=O)[O-])cc1N(CC(=O)Nc1ccccc1C(=O)NC(C)C)S(C)(=O)=O | -20% | -5% | 1% | -9% | ? | -22%
COc1ccccc1CC(=O)N1CCN(c2ccccc2F)CC1 | -1% | -3% | -16% | · | i | ?
Nc1c(C(=O)Nc2ccccc2Br)sc2nc(-c3cccs3)ccc12 | ? | -2% | -1% | ? | · | ?
COc1ccc(-n2c(SC)nc3sc4c(c3c2=O)CCN(C)C4)cc1 | ? | -12% | -8% | ? | i | 12µM*
O=C(Cn1cnc2c(oc3ccccc32)c1=O)N1CCCC1 | 2% | -1% | 9% | 19% | i | 6%
Cc1cccc(-c2noc(-c3cccnc3NCc3ccccc3Cl)n2)c1 | -15% | 1% | -6% | 39% | i | 0%
Cc1c(C(=O)N2CCN(C(C)C)CC2)sc2ncnc(NCc3ccco3)c12 | 18%[9.04 µM] | · | · | · | i | 3%
